The values below come from ChEMBL document CHEMBL1157539, “Thousands of chemical starting points for antimalarial lead identification” (Nature, 2010).

SMILES strings stand for the structures.

As a reminder, the Inhibition is the share of the control response that was lost under treatment.

This assay has as its system Plasmodium falciparum. Nature of the assay: GSK_TCMDC: Inhibition of Plasmodium falciparum 3D7 in whole red blood cells, using parasite LDH activity as an index of growth. Test compounds present at 2uM. It is filed as functional.
`COc1ccc(NCCCNc2ccnc3ccccc23)cc1` showed an Inhibition of 88%.

Compound `CC(C)(C)c1ccc(NC(=O)c2cccc(CN3CCCN(Cc4ccc(F)cc4)CC3)c2)cc1.O=C(O)C(F)(F)F` yielded an Inhibition of 88%.

Consider `CCCc1cc(Cc2cnc(N)nc2N)cc(CCC)c1OCCCCCC(=O)OCC`, for which the Inhibition turned out to be 95%.

Regarding `CCc1cn(C)c2c(N3CCCC3=O)cc(C(=O)N[C@@H](Cc3ccccc3)[C@H](O)CNC(C)(C)CCCC(C)C)cc12`, the Inhibition was determined as 97%.

As for `Cc1cccc2nc(-c3ccc(-c4cccc(NC(=O)Nc5cccc(C#N)c5)c4)cc3)[nH]c12`, the Inhibition is on record as 100%.

`CNC(=O)CNC(=O)COc1cccc2ccccc12` yielded an Inhibition of 98%.

Consider `N=C(N)NCCCN(Cc1ccccc1)c1ccc(Cl)cc1.O=S(=O)(O)O`, for which the Inhibition turned out to be 100%.

Regarding `O=C(Nc1cccc(CN2CCCN(CC3CCCCC3)CC2)c1)c1cc2ccccc2s1.O=C(O)C(F)(F)F`, the Inhibition turned out to be 96%.

As for `COc1cccc2c(C)cc(NCc3ccc(Cl)cc3)nc12`, the Inhibition was 97%.

The compound `COc1ccc(-c2cncc3ccc(C(=O)NCCCn4ccnc4)nc23)cc1` showed an Inhibition of 95%.

In the case of `O=C(Nc1ccc(Cn2ncc(N3CCCNCC3)c(Cl)c2=O)cc1)Nc1cc(Cl)cc(Cl)c1.O=C(O)C(F)(F)F`, the Inhibition is 91%.

The compound `Cl.O=C(Nc1cccc(Cl)c1)OC1CCCN2CCCCC12` (stereo not given) came in with an Inhibition of 85%.

Turning to `CC1(C)CN2CCCC2c2cc(NC(=O)/C=C/c3ccccc3Cl)ccc21.Cl` (stereo not given), the Inhibition came out at 88%.

Regarding `Cc1cccc2nc(-c3cccc(-c4cccc(NC(=O)c5ccc(=O)[nH]n5)c4)c3)[nH]c12`, the Inhibition was 100%.

Compound `FC(F)(F)c1ccc2[nH]c(-c3ccc(-c4ccc(CNCC5CCCO5)cc4)cc3)nc2c1.O=C(O)C(F)(F)F` (stereo not given) gave an Inhibition of 100%.
